Hits are enriched below; roughly 2.4% of the tested compounds scored in any of these assays.
Pol iota inh: qHTS for Inhibitors of Polymerase Iota; DNA polymerase iota (Homo sapiens), Q9UNA4; Pol iota fluorescent replication assay, 10 min; Potency, µM (series often up to 115 µM), for inactives: at the highest dose activity, negative = inhibition, most hits filed as inhibitors; 1% of 390,000 active; AID 588590, 2011
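Fluorescent replication assay read twice, at 0 min and 10 min after adding 50 nM (final) substrate. Enzyme (10 nM) and compounds were first incubated 15 min at room temperature; enzyme-free buffer wells were negative controls.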
POLK inh: qHTS for Inhibitors of Polymerase Kappa | purified Pol kappa, fluorescent DNA synthesis assay, 10 min | Potency, µM (highest dose often 107 µM), for inactives: at the top dose activity, negative = inhibition, hits mostly inhibitors | 0.53% of 400,000 active; note: % is set by controls: 0 for no effect and ±100 for the full control effect
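Here, compound and 10 nM enzyme are combined for 15 min at room temperature; adding 50 nM substrate (final) starts DNA synthesis, tracked by fluorescence at 0 and 10 min against buffer-only wells.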
POLB inh: qHTS Assay for Inhibitors of DNA Polymerase Beta; P06746; Pol beta primer extension/strand displacement, fluorescence kinetic; Potency, µM (doses to about 114 µM), for the others: top-dose activity change, negative = inhibition, hits mostly inhibitors; 1.3% of 340,000 active; AID 485314, 2010; note: % is set by controls: 0 for no effect and ±100 for the full control effect
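Reaction started by 50 nM substrate onto compound-treated Pol beta (10 nM, 15 min preincubation, room temperature); plates read at 0 min and 10 min. Normalized concentration-effect data fitted by four-parameter Hill equation.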
FEN1 inh: qHTS Assay for the Inhibitors of Human Flap endonuclease 1 (FEN1); 0.35% of 390,000 active; Potency, µM (top dose mostly 114 µM), inactives show at the highest dose activity change, negative = inhibition, hits mostly inhibitors; Recombinant FEN1 flap cleavage, fluorescence, 15 min; note: % is set by controls: 0 for no effect and ±100 for the full control effect; nearly all actives have a fitted effect of over 65% in size
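Read-out was taken twice, immediately and after 15 min, following addition of 50 nM substrate to 10 nM FEN1 that had sat with test compound for 15 min at room temperature. Curves came from a four-parameter Hill model.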
Pol eta inh: qHTS for Inhibitors of Polymerase Eta | DNA polymerase eta (Homo sapiens), Q9Y253 | recombinant Pol eta, fluorescent DNA replication assay | Potency, µM (highest dose often 114 µM), for the others: top-dose activity change, negative = inhibition, most hits filed as inhibitors | 1.2% of 390,000 active | AID 588591, 2011; note: % is set by controls: 0 for no effect and ±100 for the full control effect
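Fluorescent replication assay: 50 nM final substrate added after a 15 min room-temperature compound preincubation with 10 nM enzyme. Signal taken at 0 min and again at 10 min.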
WRN helicase inh: qHTS for Inhibitors of WRN Helicase; Bifunctional 3'-5' exonuclease/ATP-dependent helicase WRN (Homo sapiens), Q14191; Potency, µM (doses to about 114 µM), for inactives: top-dose activity change, negative = inhibition, hits mostly inhibitors; WRN helicase unwinding, fluorescent forked duplex, kinetic; 0.46% of 360,000 active; note: % is set by controls: 0 for no effect and ±100 for the full control effect; nearly all actives have a fitted effect of over 55% in size
Target sequence (Q14191 whole entry, looked up): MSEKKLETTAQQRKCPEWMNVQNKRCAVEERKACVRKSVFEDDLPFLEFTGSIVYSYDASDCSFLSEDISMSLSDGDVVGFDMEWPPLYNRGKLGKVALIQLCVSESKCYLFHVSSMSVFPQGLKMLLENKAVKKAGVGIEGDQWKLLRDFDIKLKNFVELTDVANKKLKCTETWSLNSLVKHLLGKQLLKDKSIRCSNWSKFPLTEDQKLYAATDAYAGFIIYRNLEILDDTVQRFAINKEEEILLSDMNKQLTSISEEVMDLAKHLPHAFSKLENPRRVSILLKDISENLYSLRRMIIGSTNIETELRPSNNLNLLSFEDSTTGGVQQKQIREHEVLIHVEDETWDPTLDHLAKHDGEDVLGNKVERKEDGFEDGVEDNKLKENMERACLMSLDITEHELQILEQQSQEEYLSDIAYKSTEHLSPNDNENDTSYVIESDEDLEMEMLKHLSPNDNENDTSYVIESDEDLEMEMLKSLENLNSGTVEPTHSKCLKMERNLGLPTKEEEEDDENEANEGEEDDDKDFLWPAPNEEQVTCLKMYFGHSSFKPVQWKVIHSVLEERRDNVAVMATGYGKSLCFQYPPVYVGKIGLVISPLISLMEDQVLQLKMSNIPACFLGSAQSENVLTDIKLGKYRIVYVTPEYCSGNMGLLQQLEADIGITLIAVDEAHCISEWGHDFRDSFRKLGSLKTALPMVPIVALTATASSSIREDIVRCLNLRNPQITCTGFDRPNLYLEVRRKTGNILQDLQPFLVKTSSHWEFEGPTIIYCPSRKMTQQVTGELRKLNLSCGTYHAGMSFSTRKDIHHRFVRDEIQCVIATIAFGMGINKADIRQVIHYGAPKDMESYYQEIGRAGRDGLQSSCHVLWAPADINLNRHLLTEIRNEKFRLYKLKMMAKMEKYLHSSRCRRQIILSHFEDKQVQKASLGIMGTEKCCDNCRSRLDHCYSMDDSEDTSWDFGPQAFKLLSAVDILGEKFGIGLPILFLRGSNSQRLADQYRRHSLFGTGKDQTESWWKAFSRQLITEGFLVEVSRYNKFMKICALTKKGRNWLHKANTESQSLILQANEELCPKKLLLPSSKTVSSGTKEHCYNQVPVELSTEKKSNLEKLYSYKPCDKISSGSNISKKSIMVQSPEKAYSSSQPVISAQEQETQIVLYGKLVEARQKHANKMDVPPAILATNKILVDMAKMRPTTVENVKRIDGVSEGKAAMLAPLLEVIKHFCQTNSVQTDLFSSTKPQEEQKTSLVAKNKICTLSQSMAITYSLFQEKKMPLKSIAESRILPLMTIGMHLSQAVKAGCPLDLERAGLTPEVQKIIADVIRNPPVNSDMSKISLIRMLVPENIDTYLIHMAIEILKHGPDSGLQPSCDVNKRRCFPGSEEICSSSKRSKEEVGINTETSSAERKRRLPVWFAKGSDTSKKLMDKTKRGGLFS
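WRN at 20 nM final was preincubated with compound for 15 min at room temperature; reaction started with 100 nM forked duplex oligonucleotide carrying fluorophore and quencher plus 2 mM ATP (final). Unwinding followed kinetically by red fluorescence (ex 525/em 598 nm).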
* = called active by the depositor; ? = inconclusive; · = no result shown; [ ] = remark or other dose. Calls come from the whole dose curve; as a rule, active = well fitted curve in the direction sought with a large enough effect; inconclusive = small, poorly fitted or top-dose-only effect, or another doubt; inactive = no such curve, though single readings can be large; an effect the other way counts as inactive or inconclusive. Potency is the fitted concentration of half-maximal effect.

SMILES	Pol iota inh	POLK inh	POLB inh	FEN1 inh	Pol eta inh	WRN helicase inh
C/C=C(\C)C(=O)OC1CC(C)(C)C[C@H]2C3=CC[C@@H]4[C@@]5(C)CCC(O[C@@H]6O[C@@H](C(=O)O)[C@@H](O)C(O[C@@H]7OC[C@H](O)[C@@H](O)[C@@H]7O[C@@H]7OC(CO)C(O)[C@@H](O)[C@@H]7O)C6O[C@@H]6OC(CO)C(O)C(O)C6O)[C@@](C)(CO)[C@@H]5CC[C@]4(C)[C@]3(C)CC(O)[C@@]12CO (some centres undefined)	13µM*	-22%	·	-13%	?	-12%
O=C(COC(=O)c1ccc(Br)o1)NCCc1ccccc1	23%	-9%	-5%	-3%	-11%	8%
O=C(NCc1ccco1)C1Cc2ccccc2CN1C(=O)c1ccco1 (centres undefined)	32µM*	?	22µM*	11%	32µM*	-7%[11.6 µM]
COc1ccc(/C=C/C(=O)c2cc(Br)ccc2O)cc1OC	1%	-4%	0%	-2%	-4%	-5%
CCOC(=O)N1CCC(NC(=O)Cn2ncc3ccccc32)CC1	26%	-4%	10%	4%	-5%	-12%[57.1 µM]
O=C(CSc1oc(-c2ccc(F)cc2)nc1S(=O)(=O)c1ccccc1)NC1CCCCC1	21%	3%	11%	2%	-1%	·
Cc1cc(C(=O)NNS(=O)(=O)c2cc(C(=O)O)ccc2Cl)c(C)n1-c1ccccc1	?	?	·	9%	22µM*	-15%
COC(=O)N/N=C/c1ccc([N+](=O)[O-])o1	56µM*	-44%	?	-8%	-4%	-7%[57.1 µM]
COC(=O)CCC(=O)OC1(C)C(=O)C=C2C=C(C3CC3)N(Cc3ccc(OC)cc3)C=C2C1=O (centres undefined)	18µM*	-15%	2%	-10%	10%	-6%
Cc1ccc(SCc2cc(=O)n3ccsc3n2)c(C)c1	·	·	28µM*	·	·	·
COc1ccc(C)cc1NC(=O)COC(=O)c1ccc([N+](=O)[O-])o1	27%	1%	5%	-12%	-15%	-24%
O=C(NCc1nc2cccnc2n1Cc1ccc(F)cc1)c1ccccc1C(F)(F)F	-16%	0%[60.1 µM]	0%	-15%	-4%	·
CCc1nnc(NC(=O)CSc2nccn2Cc2ccccc2)s1	?	-10%[60.1 µM]	-13%	9%	4%	·
COc1ccc(CN(C(=O)/C=C/c2ccco2)C2CCS(=O)(=O)C2)cc1OC (centres undefined)	79µM*	?	6%	-10%	5%	-13%
CN(C(=O)C=Cc1ccco1)c1ccccc1	9%	-6%	·	-3%	-4%	?
COC/C=C/C1=CC2=CC(=O)C(C)(OC(=O)c3cnc4ccccc4n3)C(=O)C2=CN1C1CC1 (centres undefined)	?	-22%	·	?	?	-4%
CN1C(=O)c2ccccc2Sc2ccc(NC(=O)N3CCN(c4cccc(Cl)c4)CC3)cc21	-20%	-7%	-2%	-5%	-8%	·
O=C(CSc1nn(-c2ccc(F)cc2)c(=S)s1)NC(=O)NCc1ccco1	?	-4%	45µM*	5%	2%	-14%
COCCn1c(CCC(=O)O)ccc1-c1cccs1	-15%	-12%	16%	12%	3%	-9%
O=C1NC(=S)N/C1=C/c1ccc(-c2c(Br)cc([N+](=O)[O-])cc2Br)o1	·	·	8.9µM*	·	·	·
CN(C(=O)CSc1nc(-c2ccc(C(C)(C)C)cc2)c(C#N)c(=O)[nH]1)C1CCCCC1	?	-19%	?	-35%	35µM*	-9%[11.6 µM]
Cc1cc(C(=O)CSc2nnc(-c3ccccc3)n2-c2ccccc2)c(C)n1-c1ncn[nH]1	?	?	40µM*	-33%	20µM*	?
CC1=NN(c2ccc([N+](=O)[O-])cc2)C(=O)C1	78%	-11%	·	-2%	10%	?
COC(=O)c1c(NC(=O)C2CC=CCC2C(=O)O)sc(C)c1C (centres undefined)	30%	5%	5%	-8%	-9%	-3%
N=C1CCC(=N)c2c1c(O)c1ccccc1c2O	22µM*	22µM*	40µM*	40µM*	13µM*	32µM*
SMILES	Pol iota inh	POLK inh	POLB inh	FEN1 inh	Pol eta inh	WRN helicase inh
Cc1cc2c(cc3c(SCc4ccc(Cl)cc4)nncn32)o1	5%	-13%	-1%	14%	3%	·
CN(C)c1ccc(C(CNS(=O)(=O)c2ccc(Cl)cc2)N2CCOCC2)cc1 (centres undefined)	0%	-12%[60.1 µM]	9%	37%	-10%	·
COc1ccc(C2=C(Nc3ccc(Br)c(C)c3)c3ccccc3C2=O)cc1	15%	-6%	-27%	8%	-17%	·
CC[n+]1c(/C=C/c2ccc(OC(C)=O)c(OC)c2)ccc2ccccc21	11%	6%	11%	?	-9%	-6%
COc1cc(OC)c(/C=C/c2cc(/C=C/c3c(OC)cc(OC)cc3OC)[n+](C)c3ccccc23)c(OC)c1	-18%	-10%	·	14µM*	·	·
CC[N+](C)(C)c1ccc(/C=C/c2ccncc2)cc1	79µM*	-42%	·	?	·	·
COc1cc(CNCCSc2nnnn2C)ccc1OCc1ccc(C)cc1	?	-7%	-2%	16%	-13%	·
Nc1c(S(=O)(=O)O)cc(Nc2ccc(Nc3nc(Cl)nc(Nc4ccc(S(=O)(=O)O)cc4)n3)c(S(=O)(=O)O)c2)c2c1C(=O)c1ccccc1C2=O	1.6µM*	2.7µM*	1.1µM*	2µM*	0.63µM*	·
CCc1ccc(CNC(=O)c2cc3c(s2)-c2ccccc2OC3)cc1	79µM*	?	50µM*	-18%	-4%	·
COc1ccc(CNC(=O)c2ccc3c(c2)CCN3S(=O)(=O)c2ccc(Cl)cc2)cc1	25%	-9%	1%	12%	-29%	·
COC(=O)CCCc1nc2ccccc2s1	-7%	-12%	27%	11%	-15%	6%
COc1cc(/C=N/NC(N)=O)cc([N+](=O)[O-])c1O	13%	?	?	-9%	50µM*	-30%[57.1 µM]
CCOC(=O)C1=C(C)N=c2s/c(=C/c3ccco3)c(=O)n2C1c1cccc(OC)c1 (centres undefined)	?	-27%	32µM*	8%	?	-23%
COc1ccc(S(=O)(=O)N2CCN(Cc3ccc4c(c3)OCO4)CC2)cc1OC	-1%	-3%	2%	-6%	-8%	·
Cc1cc(C)cc(N(CC(=O)NC2CC3CCC2C3)S(C)(=O)=O)c1 (centres undefined)	89µM*	-8%	-1%	6%	1%	12%
C=CCNC(=O)/C(=C\c1ccc(Br)cc1)NC(=O)c1ccccc1OC	-1%	4%	0.14µM*	1%	-12%	-27%[57.1 µM]
CCOC(=O)c1sc2nc(-c3ccco3)c3c(c2c1N)CC(C)(C)OC3	-10%	-15%	40µM*	3%	?	?
CCc1ccc(NC(=O)C2CCN(c3ccc(Sc4ccc(C)cc4)nn3)CC2)cc1	35%	-9%	3%	23%	-21%	·

Assay outcomes deposited in PubChem by National Center for Advancing Translational Sciences (NCATS).
